Outcome and AC50 data for six compounds are collected here from PubChem BioAssay (EPA / NIEHS).

The nature of test [1]: ATG_GRE_CIS: Attagene CIS-FACTORIAL HepG2 Assay for human Glucocorticoid Response Elements (GRE) (AID 2282947). Particulars: HepG2 GRE cis-reporter, Attagene multiplex mRNA; actives raise or lower the signal. The method in brief: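 Endogenous transcription factor activity is read through cis-element reporter constructs transiently transfected into HepG2 cells. After 24 h treatment, labelled RT-PCR products are resolved by capillary electrophoresis; DMSO sets baseline for bidirectional curve fitting.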

A short description of test [2]: ATG_M_32_CIS: Attagene CIS-FACTORIAL HepG2 Assay for M32 Transcription Factor (Internal Marker) (AID 2282949).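 Note: background control marker of the multiplexed CIS panel rather than a real target.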 Particulars: HepG2 Attagene cis-factorial M32 reporter, mRNA; actives raise or lower the signal. The method in brief:
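Internal background marker read-out: RT-PCR/capillary electrophoresis fluorescence of reporter transcripts from transiently transfected HepG2 cells after 24 h chemical exposure. Activity fitted bidirectionally relative to DMSO negative control.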

A short description of test [3]: ATG_M_06_CIS: Attagene CIS-FACTORIAL HepG2 Assay for M06 Transcription Factor (Internal Marker) (AID 2282950). Particulars: HepG2 Attagene CIS-FACTORIAL M06 internal marker reporter; actives raise or lower the signal. The method in brief: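 Internal background marker within multiplexed cis-reporter HepG2 system. Cells transiently transfected, dosed 24 h; reporter mRNA measured by RT-PCR, HpaI digestion and capillary electrophoresis. Bidirectional fit relative to DMSO.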

Test [4] concerns the target Hypoxia-inducible factor 1-alpha (Homo sapiens) (UniProt Q16665). The test is described as follows: ATG_HIF1a_CIS: Attagene CIS-FACTORIAL HepG2 Assay for human Hypoxia Inducible Factor 1 (HIF1A) (AID 2282951). To be noted: HepG2 Attagene cis-factorial HIF1a reporter transcription; actives raise or lower the signal. The essentials:
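RT-PCR/capillary electrophoresis fluorescence readout of reporter transcripts from endogenous-TF-driven cis elements in transfected HepG2 cells, 24 h exposure; activity fitted in both directions against DMSO controls.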

The target in test [5] is Hepatocyte nuclear factor 6 (Homo sapiens) (UniProt Q9UBC0). The test is described as follows: ATG_HNF6_CIS: Attagene CIS-FACTORIAL HepG2 Assay for human Hepatocyte Nuclear Factor 6 (HNF6) (AID 2282952). Particulars: HepG2 Attagene cis-factorial HNF6 reporter transcription; actives raise or lower the signal. The essentials:
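Multiplexed mRNA reporter assay in transfected HepG2; 24 h dosing; RT-PCR plus capillary electrophoresis fluorescence; DMSO-referenced bidirectional curve fitting.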

Test [6] concerns the target Heat shock factor protein 1 (Homo sapiens) (UniProt Q00613). The test is described as follows: ATG_HSE_CIS: Attagene CIS-FACTORIAL HepG2 Assay for human Heat Shock Transcription Factor 1 (HSE) (AID 2282953). Particulars: HepG2 HSE cis-reporter, Attagene RNA transcription; actives raise or lower the signal. The essentials: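 HepG2 cells transfected with cis-promoter reporter units sensing endogenous transcription factor activity; reporter mRNA quantified 24 h post-dose by RT-PCR and capillary electrophoresis of 6-FAM-labelled products. Bidirectional fitting against DMSO.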

Test [7] can be described thus: ATG_MRE_CIS: Attagene CIS-FACTORIAL HepG2 Assay for human Metal Responsive Element (MRE) (AID 2282954). Particulars: HepG2 MRE cis-reporter transcription, Attagene multiplex; actives raise or lower the signal. The essentials:
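Fluorescent reporter fragments separated by capillary electrophoresis give mRNA induction for the MRE unit after 24 h treatment of transfected HepG2 cells. Endogenous transcription-factor activity is read; DMSO serves as negative control and baseline.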

Test [8] addresses Paired box protein Pax-6 (Homo sapiens) (UniProt P26367). The test is described as follows: ATG_Pax6_CIS: Attagene CIS-FACTORIAL HepG2 Assay for human Paired Box 6 (PAX6) (AID 2282956). To be noted: HepG2 CIS-FACTORIAL PAX6 reporter transcription, RNA readout; actives raise or lower the signal. The essentials:
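Multiplexed cis-reporter HepG2 system; 24 h treatment; reporter mRNA read by RT-PCR/CE fluorescence; bidirectional fit vs DMSO.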

The nature of test [9]: ATG_PXRE_CIS: Attagene CIS-FACTORIAL HepG2 Assay for human Pregnane X Receptor Element (PXRE) (AID 2282957). Particulars: HepG2 Attagene CIS-FACTORIAL PXRE reporter, mRNA; actives raise or lower the signal. The essentials:
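Cells: HepG2, transiently transfected reporter units under cis promoter control. Exposure: 24 h. Detection: reporter mRNA via RT-PCR/CE fluorescence; bidirectional fitting, DMSO-referenced.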

A short description of test [10]: ATG_PPRE_CIS: Attagene CIS-FACTORIAL HepG2 Assay for human Peroxisome Proliferator-activated Response Element (PPRE) (AID 2282958). To be noted: HepG2 PPRE cis-element reporter, Attagene transcription factor profiling; actives raise or lower the signal. The essentials:
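Read-out: fluorescent reporter mRNA fragments resolved by capillary electrophoresis after RT-PCR. HepG2 cells carried transiently transfected PPRE-driven cis reporter constructs and were dosed for 24 h; gain or loss of signal fitted relative to DMSO.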

Test [11] can be described thus: ATG_RORE_CIS: Attagene CIS-FACTORIAL HepG2 Assay for human RAR-related Orphan Receptor Element (RORE) (AID 2282959). Particulars: HepG2 Attagene cis-factorial RORE reporter, mRNA; actives raise or lower the signal. The method in brief:
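Readout: fluorescent reporter mRNA by RT-PCR plus capillary electrophoresis, 24 h after dosing transfected HepG2 cells. Endogenous transcription factor activity on a cis promoter element is measured. Gain or loss of signal fitted against DMSO.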

The nature of test [12]: ATG_Sox_CIS: Attagene CIS-FACTORIAL HepG2 Assay for human SRY-box transcription factor (SOX) (AID 2282960). To be noted: HepG2 Attagene cis-factorial SOX reporter, mRNA; actives raise or lower the signal. The method in brief: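 Read-out: fluorescent RT-PCR products of SOX1-linked reporter transcripts resolved by capillary electrophoresis, fitted bidirectionally against DMSO. Transiently transfected HepG2 cells, 24 h after chemical exposure, endogenous transcription factor activity.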

In test [13] the target is Transcription factor Sp1 (Homo sapiens) (UniProt P08047). The test can be described thus: ATG_Sp1_CIS: Attagene CIS-FACTORIAL HepG2 Assay for human Specificity Protein 1 (Sp1) (AID 2282961). Particulars: HepG2 Sp1 cis-reporter transcription, actives raise or lower the signal. The essentials:
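Read-out: fluorescence of 6-FAM-labeled, HpaI-digested RT-PCR products separated by capillary electrophoresis. HepG2 cells carried transfected cis-element reporter units and were exposed to chemicals for 24 h; gain or loss of signal fitted relative to DMSO.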

Test [14] is described as follows: ATG_SREBP_CIS: Attagene CIS-FACTORIAL HepG2 Assay for human Sterol Regulatory Element Binding (SREBP) (AID 2282962). To be noted: HepG2 Attagene cis-factorial SREBP reporter, mRNA; actives raise or lower the signal. The essentials:
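mRNA induction of transfected cis-promoter reporters in HepG2 cells, 24 h post-dose. Detection: RT-PCR with 6-FAM-labelled products, HpaI digest, capillary electrophoresis. DMSO served as negative control and baseline.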

The target of test [15] is Signal transducer and activator of transcription 3 (Homo sapiens) (UniProt P40763). The test is described as follows: ATG_STAT3_CIS: Attagene CIS-FACTORIAL HepG2 Assay for human Signal Transducer and Activator of Transcription 3 (STAT3) (AID 2282963). To be noted: HepG2, Attagene cis-factorial STAT3 reporter transcription; actives raise or lower the signal. The method in brief:
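Values derive from bidirectional fits relative to DMSO of reporter mRNA levels, measured by RT-PCR with capillary electrophoresis, in HepG2 cells carrying transiently transfected cis-regulated reporter units and exposed 24 h.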

Test [16] can be described thus: ATG_TA_CIS: Attagene CIS-FACTORIAL HepG2 Assay for human TA Basal Promoter (AID 2282964). To be noted: HepG2 Attagene CIS-factorial TA basal promoter reporter; actives raise or lower the signal. The method in brief: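 HepG2 cells transiently transfected with multiple reporter units under cis promoter elements, reporting endogenous transcription factor activity; this endpoint tracks the TA basal promoter as background control. Reporter mRNA after 24 h dosing measured by RT-PCR/capillary electrophoresis; bidirectional fits versus DMSO.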

Test [17] can be described thus: ATG_TCF_b_cat_CIS: Attagene CIS-FACTORIAL HepG2 Assay for human T-Cell-Factor with beta-catenin (TCF/b-cat) (AID 2282965). Particulars: HepG2 TCF/beta-catenin cis-reporter transcription, actives raise or lower the signal. The essentials: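 HepG2, transient MRTU transfection, cis-element-driven reporters (endogenous TFs). 24 h compound exposure. Readout: reporter mRNA by RT-PCR + 6-FAM primer extension, HpaI digest, capillary electrophoresis. Gain/loss fit vs DMSO baseline.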

Test [18] can be described thus: ATG_ISRE_CIS: Attagene CIS-FACTORIAL HepG2 Assay for human Interferon Regulatory Factor 1 (IRF1) binding to an Interferon-Stimulated Response Element (ISRE) (AID 2282948). To be noted: HepG2 ISRE cis-reporter (Attagene), mRNA transcription readout; actives raise or lower the signal. The essentials: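 Cell-based cis-reporter assay; HepG2; 24 h exposure; reporter mRNA by RT-PCR plus capillary electrophoresis fluorescence; activity in either direction scored relative to DMSO.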

A short description of test [19]: ATG_PBREM_CIS: Attagene CIS-FACTORIAL HepG2 Assay for human Phenobarbital-responsive Enhancer Module (PBREM) (AID 2282955). Particulars: HepG2 PBREM cis-reporter, Attagene multiplexed transcription; actives raise or lower the signal. The method in brief: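 Reporter mRNA read by RT-PCR, 6-FAM primer extension, HpaI digestion and capillary electrophoresis. Transfected HepG2 cells, 24 h compound exposure. Gain or loss of signal fitted bidirectionally relative to DMSO baseline.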

The structures appear in SMILES notation. The source made the active and inactive calls. Rule for the calls: active = hit-call score of the fitted dose curve at least 0.9, where 1 is the maximum; inactive = score below 0.9.

Chain of Transcription factor Sp1 (Homo sapiens) (P08047 whole entry, looked up): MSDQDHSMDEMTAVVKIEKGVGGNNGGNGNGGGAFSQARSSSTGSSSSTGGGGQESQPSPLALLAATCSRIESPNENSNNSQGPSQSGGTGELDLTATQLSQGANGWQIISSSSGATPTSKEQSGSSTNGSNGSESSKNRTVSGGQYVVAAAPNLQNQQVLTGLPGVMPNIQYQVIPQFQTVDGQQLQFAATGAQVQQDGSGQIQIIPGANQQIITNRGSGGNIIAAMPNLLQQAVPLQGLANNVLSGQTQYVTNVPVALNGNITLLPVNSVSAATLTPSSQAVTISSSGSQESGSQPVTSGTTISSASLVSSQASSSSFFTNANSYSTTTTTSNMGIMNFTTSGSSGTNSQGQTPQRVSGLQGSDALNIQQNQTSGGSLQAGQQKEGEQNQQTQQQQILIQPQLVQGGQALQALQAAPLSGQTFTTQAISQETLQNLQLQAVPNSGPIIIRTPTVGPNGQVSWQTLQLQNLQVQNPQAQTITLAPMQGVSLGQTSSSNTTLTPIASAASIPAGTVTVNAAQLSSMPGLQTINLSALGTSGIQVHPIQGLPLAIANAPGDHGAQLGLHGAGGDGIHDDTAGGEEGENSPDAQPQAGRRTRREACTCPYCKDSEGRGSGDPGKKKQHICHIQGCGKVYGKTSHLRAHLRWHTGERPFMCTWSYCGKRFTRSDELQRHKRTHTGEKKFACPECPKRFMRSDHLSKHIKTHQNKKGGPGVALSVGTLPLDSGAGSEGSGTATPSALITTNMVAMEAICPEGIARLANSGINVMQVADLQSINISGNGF
Chain of Heat shock factor protein 1 (Homo sapiens) (Q00613 whole entry, looked up): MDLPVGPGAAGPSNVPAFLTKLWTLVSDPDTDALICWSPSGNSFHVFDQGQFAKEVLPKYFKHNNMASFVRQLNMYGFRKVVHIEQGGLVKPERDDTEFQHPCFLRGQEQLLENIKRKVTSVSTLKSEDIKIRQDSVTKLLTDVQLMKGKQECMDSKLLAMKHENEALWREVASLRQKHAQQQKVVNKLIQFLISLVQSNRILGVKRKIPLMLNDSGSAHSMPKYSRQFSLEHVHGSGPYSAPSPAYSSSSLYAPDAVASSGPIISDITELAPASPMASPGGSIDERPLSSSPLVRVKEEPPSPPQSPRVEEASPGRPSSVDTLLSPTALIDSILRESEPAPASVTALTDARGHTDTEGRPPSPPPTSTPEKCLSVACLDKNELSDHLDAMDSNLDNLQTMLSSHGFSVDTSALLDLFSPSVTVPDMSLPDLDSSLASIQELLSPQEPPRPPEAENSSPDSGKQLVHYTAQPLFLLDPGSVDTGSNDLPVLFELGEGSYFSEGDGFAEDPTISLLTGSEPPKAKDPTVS
Chain of Signal transducer and activator of transcription 3 (Homo sapiens) (P40763 whole entry, looked up): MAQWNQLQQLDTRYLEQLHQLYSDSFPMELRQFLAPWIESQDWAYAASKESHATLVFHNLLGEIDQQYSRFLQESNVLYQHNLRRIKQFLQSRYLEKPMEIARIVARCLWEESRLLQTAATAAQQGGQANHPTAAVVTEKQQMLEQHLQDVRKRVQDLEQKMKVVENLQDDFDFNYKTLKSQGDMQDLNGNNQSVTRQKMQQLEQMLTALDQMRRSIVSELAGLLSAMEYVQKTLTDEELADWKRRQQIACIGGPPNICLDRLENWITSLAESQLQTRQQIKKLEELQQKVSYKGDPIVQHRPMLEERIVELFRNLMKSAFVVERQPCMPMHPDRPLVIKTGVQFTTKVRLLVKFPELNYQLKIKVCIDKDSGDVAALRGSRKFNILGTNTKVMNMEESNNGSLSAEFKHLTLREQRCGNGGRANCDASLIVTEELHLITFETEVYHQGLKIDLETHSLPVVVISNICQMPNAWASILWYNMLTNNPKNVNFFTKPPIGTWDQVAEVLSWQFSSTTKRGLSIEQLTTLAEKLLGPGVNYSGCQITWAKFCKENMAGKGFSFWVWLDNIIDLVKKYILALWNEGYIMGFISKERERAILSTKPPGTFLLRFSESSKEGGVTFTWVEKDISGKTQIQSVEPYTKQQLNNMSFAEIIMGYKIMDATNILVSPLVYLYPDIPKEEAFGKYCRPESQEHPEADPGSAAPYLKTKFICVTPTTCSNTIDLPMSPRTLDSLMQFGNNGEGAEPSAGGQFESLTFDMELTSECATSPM
Chain of Hepatocyte nuclear factor 6 (Homo sapiens) (Q9UBC0 whole entry, looked up): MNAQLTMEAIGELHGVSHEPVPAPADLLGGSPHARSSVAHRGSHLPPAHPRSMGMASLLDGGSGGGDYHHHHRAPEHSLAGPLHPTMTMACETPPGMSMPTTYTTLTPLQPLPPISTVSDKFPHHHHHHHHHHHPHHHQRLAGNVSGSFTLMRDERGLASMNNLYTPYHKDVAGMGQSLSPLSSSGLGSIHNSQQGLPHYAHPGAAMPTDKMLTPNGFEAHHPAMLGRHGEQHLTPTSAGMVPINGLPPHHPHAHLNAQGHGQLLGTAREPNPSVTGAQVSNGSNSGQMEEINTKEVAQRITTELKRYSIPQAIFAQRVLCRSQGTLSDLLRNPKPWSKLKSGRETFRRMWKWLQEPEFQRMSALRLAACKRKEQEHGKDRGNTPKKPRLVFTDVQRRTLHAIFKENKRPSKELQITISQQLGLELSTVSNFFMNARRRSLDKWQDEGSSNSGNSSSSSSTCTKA
Chain of Hypoxia-inducible factor 1-alpha (Homo sapiens) (Q16665 whole entry, looked up): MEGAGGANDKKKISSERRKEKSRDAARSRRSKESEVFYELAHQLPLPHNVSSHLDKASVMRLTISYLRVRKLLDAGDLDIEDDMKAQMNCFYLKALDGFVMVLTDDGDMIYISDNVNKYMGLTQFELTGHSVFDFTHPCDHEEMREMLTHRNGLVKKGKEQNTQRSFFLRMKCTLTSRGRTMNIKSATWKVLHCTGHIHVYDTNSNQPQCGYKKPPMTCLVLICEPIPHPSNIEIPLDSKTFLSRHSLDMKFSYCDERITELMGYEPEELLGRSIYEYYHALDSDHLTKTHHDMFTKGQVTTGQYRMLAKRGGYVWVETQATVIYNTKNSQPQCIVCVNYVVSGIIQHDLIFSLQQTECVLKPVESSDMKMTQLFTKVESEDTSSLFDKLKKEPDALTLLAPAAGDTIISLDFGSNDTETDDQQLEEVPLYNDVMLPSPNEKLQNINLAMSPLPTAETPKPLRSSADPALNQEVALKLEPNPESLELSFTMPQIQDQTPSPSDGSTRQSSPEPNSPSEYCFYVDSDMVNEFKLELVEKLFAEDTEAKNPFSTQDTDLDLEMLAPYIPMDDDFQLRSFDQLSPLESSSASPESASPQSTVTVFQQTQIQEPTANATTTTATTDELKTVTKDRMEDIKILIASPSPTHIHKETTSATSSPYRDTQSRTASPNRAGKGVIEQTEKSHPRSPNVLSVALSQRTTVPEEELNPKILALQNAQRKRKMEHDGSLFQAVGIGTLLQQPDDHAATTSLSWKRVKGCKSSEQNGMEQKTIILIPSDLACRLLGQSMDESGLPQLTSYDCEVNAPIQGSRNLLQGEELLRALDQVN
Chain of Paired box protein Pax-6 (Homo sapiens) (P26367 whole entry, looked up): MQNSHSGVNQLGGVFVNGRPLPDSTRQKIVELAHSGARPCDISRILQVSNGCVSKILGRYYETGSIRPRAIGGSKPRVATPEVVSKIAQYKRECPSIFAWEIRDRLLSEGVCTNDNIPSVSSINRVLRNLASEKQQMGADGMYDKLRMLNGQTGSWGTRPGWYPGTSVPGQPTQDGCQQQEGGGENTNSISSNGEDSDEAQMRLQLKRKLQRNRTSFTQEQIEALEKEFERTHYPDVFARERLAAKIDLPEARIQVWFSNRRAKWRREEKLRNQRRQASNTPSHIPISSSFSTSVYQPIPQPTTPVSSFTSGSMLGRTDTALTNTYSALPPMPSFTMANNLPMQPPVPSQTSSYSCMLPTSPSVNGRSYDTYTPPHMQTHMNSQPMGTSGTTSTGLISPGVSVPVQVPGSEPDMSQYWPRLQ

Regarding `Clc1ccc2c(c1)C(N1CCNCC1)=Nc1ccccc1O2`, the compound was classed as inactive in test [1], in test [3], in test [4], in test [5], in test [9] and in test [10]. Further, the outcome in test [11], in test [12], in [13], in test [14], in test [15] and in test [16] was inactive. Further, in [17], the result was inactive. For the same compound, the concentration at half-maximal activity (AC50) is 52.4 µM (active) in test [2], 52.1 µM (active) in [6], 34.2 µM (active) in [7] and 41.1 µM (active) in [8].
With `c1ccc2[nH]ccc2c1`, the compound was classed as inactive in test [1], in [2], in [3], in test [4], in test [5] and in test [6]. Also, the compound was called inactive in [7], in [10], in [11], in test [12], in test [13] and in test [14]. Besides, the compound was classed as inactive in [15], in [16] and in [17]. Further, the AC50 in test [9] is 29.9 µM (active).
Take `CO[Si](CCCn1c(=O)n(CCC[Si](OC)(OC)OC)c(=O)n(CCC[Si](OC)(OC)OC)c1=O)(OC)OC`: the compound was called inactive in test [18], in test [2], in [3], in test [4], in test [5] and in test [6]. The outcome in test [7], in test [19], in [8], in test [10], in test [11] and in [12] was inactive. Further, the result in [13], in test [14], in test [15] and in test [16] was inactive. The AC50 in test [9] is 28.6 µM (active).
On to `CC(C)=CCC/C(C)=C/COC=O`, for which the outcome in [18], in [2], in test [3], in [4], in test [5] and in test [6] was inactive. In addition, the outcome in test [7], in [8], in test [9], in test [10], in test [11] and in test [12] was inactive. In addition, the result in [13], in test [14], in [15] and in test [16] was inactive.
For the compound `Nc1nc2ccc([N+](=O)[O-])cc2s1`, the values for the concentration at half-maximal activity (AC50) in [18] and in test [9] were 77.4 µM (active) and 19.8 µM (active), respectively. For the same compound, the outcome in [2], in [3], in test [4], in test [5], in [6] and in test [7] was inactive. The outcome in [19], in test [12], in test [13], in test [14], in [15] and in [16] was inactive. Besides, in [17], the outcome was inactive.
As to `CCCCCCCCCCCCCCCCCC(=O)OCC(CC)CCCC` (centres undefined), the call in [18], in test [2], in [3], in test [4], in test [5] and in [6] was inactive. For the same compound, the compound was called inactive in test [7], in test [19], in test [8], in test [9], in [10] and in test [11]. Further, the compound was classed as inactive in [12], in test [13], in test [14], in test [15], in [16] and in test [17].
